Source: PubChem BioAssay (NCI)
Compounds without any hit were thinned out: in the full panel of roughly 83,000, 20% have a hit.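 Assay: single dose, 48 h. Readout: percent growth (0 = no net growth; negative = cell death). Active: <10.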 Values without a mark were called inactive. Activity calls are given as the source filed them.

Tested on: MDA-MB-468 breast
Assay: NCI-60 one-dose screen, 48 h (100 = growth as untreated, 0 = no growth, -100 = all killed)
Details: 10 µM unless noted

| SMILES | growth |
| --- | --- |
| O=C(Nc1cccc(C(=O)N2CCc3ccc(Cl)cc32)c1)c1ccco1 | -0.651% (active) |
| CC(=O)c1c(/C=C/c2ccc(C)cc2)c2ccccc2[nH]c1=O | 110% |
| O=C1c2c(c3c4ccc(Br)cc4oc3c3[nH]c4ccccc4c23)C(=O)N1CCO | 46.5% |
| CN(C)S(=O)(=O)n1cnc([C@@H]2[C@@H]3C(=O)OC[C@@H]3C[C@]23N=CN(Cc2ccccc2)C3=O)c1 | 97.2% |
| COc1ccc(N2C(=O)/C(=C/C(Cl)=C/c3ccc([N+](=O)[O-])cc3)SC2=S)cc1 | -11.8% (active) |
| Cn1ccnc1C(=O)/C=C/c1ccc(C(=O)Nc2c(F)c(F)c(F)c(F)c2F)cc1 | -16.7% (active) |
| NC1(C(=O)O)CSSC1 | 29.6% |
| C=C1C(=O)O[C@H]2[C@H]1CC/C(COC(=O)NCC(=O)Nc1ccc(OC)c(C(N)=O)c1O)=C\CC[C@@]1(C)O[C@@H]21 | 8.85% (active) |
| O=C(CSc1nc2sc3c(c2c(=O)n1Cc1ccccc1)CCCC3)N1CCN(c2ccccc2)CC1 | 106% |
| COc1ccc2c(c1)C(C)Cc1c(Cl)nc(C)nc1N2C (stereo not drawn) | 25.8% |
| CCNC(=S)N(Cc1ccccc1)Cc1ccccc1 | 95.4% |
| O=C1c2ccccc2C(=O)c2c1ccc1[nH]c(CCl)nc21 | -28.6% (active) |
| COc1ccc2c(c1)c(-c1noc(C(=O)c3cn(C)c4ccc(Br)cc34)n1)cn2C | 120% |
